The list is not random: actives were taken first. Their share in the collection is about 2.3%.
aSyn 5UTR inh: MLPCN primary screen, SNCA 5' untranslated region; alpha-synuclein 5'UTR reporter, inhibitor activity; inhibition, % (tested at 7.5 µM); 300,000 tested, 0.82% active; AID 1813; in the data active means inhibition above about 60%; inconclusive means no clear call, values can overlap the other calls;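 further: H4 neuroglioblastoma cells stably carrying SNCA 5'UTR luciferase fusion; 0% = DMSO wells and 100% = positive control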
697 NFkB inh: inhibitors of the PMA/ionomycin-induced NF-kB reporter in 697 B cells; AID 435022; 330,000 tested, 0.33% active; inhibition, % at 4 µM; 697 B-cell NF-kB luciferase reporter, 16 h; in the data active means inhibition above about 35%
Shn3 3UTR inh: reduces Shn3 3'UTR luciferase signal in osteoblasts; Clone20 osteoblast Shn3 3'UTR firefly luciferase, 24 h; 360,000 tested, 0.52% active; inhibition, % at 12.5 µM;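 active means mean inhibition of at least 75% with every replicate also reaching 75%; inconclusive means mean inhibition at least 75% but some replicate below; inactive means mean inhibition below 75%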;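 further: 0% = median of neutral control wells and 100% = pilot-screen positive control compound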
Jurkat NFkB inh: inhibitors of the PMA/ionomycin-induced NF-kB reporter in Jurkat cells; 330,000 tested, 0.53% active; PMA/ionomycin-induced NF-kB luciferase reporter, luminescence; inhibition, % at 4 µM; in the data active means inhibition above about 50%
Gli-Sufu block: blocks Gli-Sufu signaling in a luciferase reporter. Sufu-KO-LIGHT fibroblasts, Gli luciferase reporter luminescence. inhibition, % at 5 µM. 340,000 tested, 0.74% active. AID 588413;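 active means inhibition above about 55%, limit read from the data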;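 further: 0% = DMSO-treated cells and 100% = wells with medium but no cells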
H9c2 TAG inh: triacylglycerol accumulation inhibition | inhibition, % at 12.5 µM | 230,000 tested, 0.66% active | H9c2 cells, Nile Red lipid (TAG) fluorescence; cells loaded with 200 µM oleic acid;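 active means pattern-corrected inhibition of lipid staining of at least 50% with the nuclear-stain viability signal not falling by more than 50%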;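 further: 0% = DMSO wells and 100% = triacsin C control wells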
Numbers without * were called inactive.

`O=C(c1cccc(Cl)c1)N1CCN(c2ncnc3c2cnn3-c2ccccc2)CC1` gave aSyn 5UTR inh 36.3, 697 NFkB inh -0.8, Shn3 3UTR inh -25.0, Jurkat NFkB inh 10.9, Gli-Sufu block 1.7 and H9c2 TAG inh 0.9.
Screening CC(=O)NC(C)c1cc(Cl)c2cccnc2c1O (stereo not drawn) returned 697 NFkB inh -3.1, Shn3 3UTR inh 26.7, Jurkat NFkB inh -3.3, Gli-Sufu block 3.0 and H9c2 TAG inh 27.1.
Cc1nnc(SCC(=O)Nc2nccs2)n1C(C)C was read as aSyn 5UTR inh 1.6, 697 NFkB inh 11.0, Shn3 3UTR inh 5.8, Jurkat NFkB inh 12.9, Gli-Sufu block 6.1 and H9c2 TAG inh 5.5.
`CCCNC(=O)c1ccc2c(=O)c(O)c(-c3ccsc3)[nH]c2c1` gave aSyn 5UTR inh 86.7*, 697 NFkB inh -15.2, Shn3 3UTR inh -45.0, Jurkat NFkB inh 29.6, Gli-Sufu block 7.6 and H9c2 TAG inh 9.8.
`Cc1[nH]n(C2=NCCS2)c(=O)c1N=Nc1cccc(C(F)(F)F)c1` gave aSyn 5UTR inh 66.6*, 697 NFkB inh 15.3, Shn3 3UTR inh 26.8, Jurkat NFkB inh 3.4, Gli-Sufu block 25.6 and H9c2 TAG inh 17.2.
For CC(=O)Nc1cccc(NC(=O)c2sc3ncn(CC(=O)N4CCCCC4)c(=O)c3c2C)c1 the results were Shn3 3UTR inh 1.0, Gli-Sufu block 25.5 and H9c2 TAG inh 0.7.
For O=C(COC(=O)c1cccc(Br)c1)NCCc1ccc(F)cc1 the results were aSyn 5UTR inh 5.4, 697 NFkB inh -6.9, Shn3 3UTR inh 11.4, Jurkat NFkB inh -5.3, Gli-Sufu block -9.5 and H9c2 TAG inh -5.5.
`Cc1cc2nc(C)n(CCCNC(=O)Nc3cccc4ccccc34)c2cc1C` gave aSyn 5UTR inh 1.9, 697 NFkB inh -24.6, Shn3 3UTR inh 87.4*, Jurkat NFkB inh -4.2, Gli-Sufu block 52.7 and H9c2 TAG inh -44.1.
For O=C(Nc1c(-c2ccc(Cl)cc2)[nH][nH]c1=O)c1ccccc1Cl the results were Shn3 3UTR inh 4.2.
Cc1cccc(N2CC(O)(c3cccs3)[N+]3=C2CCCC3)c1C (stereo not drawn) was read as aSyn 5UTR inh 0.6, 697 NFkB inh -14.0, Shn3 3UTR inh 90.0*, Jurkat NFkB inh 5.2, Gli-Sufu block 46.3 and H9c2 TAG inh -9.2.
For O=C1c2ccccc2C(=O)C1c1ccc(Cl)cc1 the results were aSyn 5UTR inh 5.5, 697 NFkB inh -16.3, Shn3 3UTR inh 3.9, Jurkat NFkB inh -11.9, Gli-Sufu block -6.5 and H9c2 TAG inh 28.8.
Screening Cc1nn(C)c(C)c1NS(=O)(=O)c1ccc(Cl)cc1 returned aSyn 5UTR inh 4.6, 697 NFkB inh -0.9, Shn3 3UTR inh -5.0, Jurkat NFkB inh -3.4, Gli-Sufu block -4.1 and H9c2 TAG inh -12.1.
Screening Cc1cc(=O)n2nc(N3CCCC(C(=O)NCCCN4C(C)CCCC4C)C3)sc2n1 (stereo not drawn) returned Shn3 3UTR inh -10.1 and H9c2 TAG inh 4.3.
Cc1ccc(-n2nc3ccc(N)cc3n2)c(C)c1 was read as aSyn 5UTR inh 65.9*, 697 NFkB inh -30.7, Shn3 3UTR inh 13.9, Jurkat NFkB inh -29.3 and Gli-Sufu block -3.0.
`Cc1nccn1Cc1cccc2ccccc12` gave aSyn 5UTR inh -8.7, 697 NFkB inh -18.3, Shn3 3UTR inh 18.4, Jurkat NFkB inh 7.4 and Gli-Sufu block -0.6.
For CC(=O)Nc1ccc(C#Cc2ccc(NC(C)=O)cc2)cc1 the results were aSyn 5UTR inh 73.7*, 697 NFkB inh -43.9, Shn3 3UTR inh -31.6, Jurkat NFkB inh -59.2 and Gli-Sufu block -28.8.
`COc1ccc2c(c1)CC/C(=C\Nc1ccc3c(c1)OCO3)C2=O` gave aSyn 5UTR inh -196.7, 697 NFkB inh -30.1, Shn3 3UTR inh -6.7, Jurkat NFkB inh -63.2 and Gli-Sufu block -64.2.
`CC(C)CN1CCN(C(=O)COC(=O)c2ccc(S(C)(=O)=O)c([N+](=O)[O-])c2)CC1` gave Shn3 3UTR inh 74.7 and H9c2 TAG inh 64.9*.
Brc1ccc(-c2cn3nc4c(nc3n2)CCCC4)cc1 was read as aSyn 5UTR inh 93.1*, 697 NFkB inh -137.5, Shn3 3UTR inh 11.6, Jurkat NFkB inh -114.8, Gli-Sufu block -56.0 and H9c2 TAG inh 9.3.
C#CCOCCOCCOCCNc1nc(N2CCN(C(=O)CCCCCCCCCCNC(=O)[C@H]([C@@H](C)CC)n3cc(CCCCCN)nn3)CC2)nc(N2CCN(C(=O)CCCCCCCCCCNC(=O)[C@@H]([C@H](C)O)n3cc(C)nn3)CC2)n1 was read as 697 NFkB inh -24.6, Shn3 3UTR inh 15.2, Jurkat NFkB inh 49.2, Gli-Sufu block -2.2 and H9c2 TAG inh -2.7.
`O=C(COc1ccc(/C=N/NC(=O)c2cc3ccccc3o2)cc1Cl)Nc1ccccc1` gave aSyn 5UTR inh 100.8*, 697 NFkB inh 18.6, Shn3 3UTR inh 26.9, Jurkat NFkB inh 16.8 and Gli-Sufu block 36.3.
For COCCNc1c(-c2ccc(OC)c(OC)c2)nc2ccc(Cl)cn12 the results were aSyn 5UTR inh -1.3, 697 NFkB inh 10.2, Shn3 3UTR inh 8.1, Jurkat NFkB inh 0.7 and Gli-Sufu block 6.2.
`c1ccc(-c2cn3nc4c(nc3n2)CCCC4)cc1` gave aSyn 5UTR inh 109.3*, 697 NFkB inh -21.8, Shn3 3UTR inh 16.3, Jurkat NFkB inh -41.7, Gli-Sufu block -45.6 and H9c2 TAG inh 0.0.
Screening Cc1cccc(OCc2n(CC(=O)OC3CC(C)CCC3C(C)C)c3ccccc3[n+]2C)c1 (stereo not drawn) returned aSyn 5UTR inh inconclusive, 697 NFkB inh -13.6, Shn3 3UTR inh 6.5, Jurkat NFkB inh 45.2, Gli-Sufu block 46.2 and H9c2 TAG inh 97.8*.
CC1=NN(c2nc(-c3ccc(C)cc3)cs2)C(=O)C1N=Nc1ccccc1O (stereo not drawn) was read as aSyn 5UTR inh 63.3*, 697 NFkB inh -72.1, Shn3 3UTR inh 92.2*, Jurkat NFkB inh 11.0 and Gli-Sufu block 35.5.
For Cn1c(O)c(N=NC(=O)CNC(=O)/C=C/c2ccccc2)c2ccccc21 the results were aSyn 5UTR inh 30.7, 697 NFkB inh -5.8, Shn3 3UTR inh -14.8, Jurkat NFkB inh -1.3 and Gli-Sufu block -8.8.
For Cc1ccc(-c2[nH]c3cc(C(=O)NCCCn4ccnc4)ccc3c(=O)c2O)cc1 the results were aSyn 5UTR inh -1.3, 697 NFkB inh 9.8, Shn3 3UTR inh -20.8, Jurkat NFkB inh 9.4, Gli-Sufu block -8.0 and H9c2 TAG inh -2.2.
For O=C(CCl)N(c1ccccc1)c1c[nH]c2ccccc12 the results were aSyn 5UTR inh 30.5, 697 NFkB inh 1.8, Shn3 3UTR inh 94.1*, Jurkat NFkB inh -13.0, Gli-Sufu block 0.1 and H9c2 TAG inh 78.7*.
Screening CCOc1ccc(CCNC(=O)C2CC(=O)N(c3ccc4c(c3)OCCO4)C2)cc1OCC (stereo not drawn) returned aSyn 5UTR inh -4.1, 697 NFkB inh 21.6, Shn3 3UTR inh -38.6, Jurkat NFkB inh 6.8, Gli-Sufu block -0.3 and H9c2 TAG inh 33.0.
Screening O=C(CSc1ccccn1)Nc1nonc1[N+](=O)[O-] returned aSyn 5UTR inh -13.7, 697 NFkB inh 18.0, Shn3 3UTR inh 95.1*, Jurkat NFkB inh 12.8 and Gli-Sufu block 5.0.
`Cc1ccc([C@@H]2CC(=O)[C@@H]3CN(S(=O)(=O)c4ccccc4C)[C@H](c4ccc(Cl)cc4)C[C@@H]3N2S(=O)(=O)c2ccc(C)cc2)cc1` gave Shn3 3UTR inh 90.6* and H9c2 TAG inh 14.9.
